The values that follow come from PubChem BioAssay (Tox21).

Records with an inconclusive call do not appear. Values without a mark were called inactive. Active and inactive are the calls of the source. Unless noted, calls follow the shape of the dose curve; as a rule, active = well fitted curve in the direction sought with a large enough effect in the repeat runs; inconclusive = weak or mixed curves; inactive = no such curve, though single readings can be large; an effect the other way counts as inactive or inconclusive.

A short description of experiment [1]: qHTS assay to identify small molecule antagonists of the vitamin D receptor (VDR) signaling pathway - cell viability counter screen (AID 743225). Also: nearly all actives have a fitted effect of over 50% in size. The method, boiled down: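 Cytotoxicity toward the VDR-bla HEK 293T line was scored by ATP-based CellTiter-Glo luminescence, read in the wells already used for the beta-lactamase readout after 16 h compound treatment under 3 nM 1-alpha,25-dihydroxyvitamin D3 stimulation.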
(In general: qHTS replaces the single test concentration by a dilution series.)

Experiment [2] can be described thus: qHTS assay to identify small molecule agonists of the NFkB signaling pathway - cell viability counter screen (AID 1159515; calls by dose curve; also: series mostly up to about 61 µM; nearly all actives have a fitted effect of over 55% in size). Summed up: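 Counter screen run alongside the NFkB-bla agonist assay: ME-180 reporter cells exposed to compounds for 5 hr, then lysed with CellTiter-Glo in the same wells. Luminescence, read after 30 min, reflects viable cells.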
The nature of experiment [3]: qHTS assay to identify small molecule agonists of the endoplasmic reticulum stress response signaling pathway - cell viability counter screen (AID 1159517; calls by dose curve; also: series mostly up to about 61 µM; nearly all actives have a fitted effect of over 50% in size). Summed up: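 Steps: seed 1,500 ESRE-bla HeLa cells per well; incubate overnight at 37 C, 5% CO2; add compounds in DMSO for 5 hr; run FRET substrate 2 hr RT; add CellTiter-Glo, wait 30 min, read luminescence.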
A short description of experiment [4]: qHTS assay to identify small molecule antagonists of the retinoid-related orphan receptor gamma (ROR-gamma) signaling pathway - cell viability counter screen (AID 1159520). Also: nearly all actives have a fitted effect of over 50% in size. The method, boiled down: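 Tet-on ROR gamma CHO cells were given compounds for 2 hr, then doxycycline hyclate at 1 uM final, and incubated 16 hr at 37 C. Viability was measured as ATP content by CellTiter-Glo luminescence.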

Experiment [5] in a line: qHTS assay to identify small molecule agonists of the AP-1 signaling pathway (AID 1159526; calls by dose curve).
Experiment [6] addresses Retinoic acid receptor RXR-alpha (Homo sapiens) (UniProt P19793). The experiment is described as follows: qHTS assay to identify small molecule agonists of the RXR signaling pathway (AID 1159527; calls by dose curve; also: nearly all actives have a fitted effect of over 35% in size; also: potency is read from the fitted curve at half-maximal effect). Summed up: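 Reporter activation is measured as beta-lactamase activity via FRET substrate cleavage (emission 460/530 nm) in HEK 293T cells expressing an RXR-alpha-driven bla construct, following 16 hr compound exposure at 37 C.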

Experiment [7] in a line: qHTS assay to identify small molecule agonists of the RXR signaling pathway - cell viability counter screen (AID 1159529). Also: series mostly up to about 77 µM; nearly all actives have a fitted effect of over 50% in size. Summed up:
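Tox21 10K compounds were tested for cytotoxicity against GeneBLAzer RXR-alpha HEK 293T cells grown in 2% charcoal-stripped FBS. Exposure lasted 16 hr at 37 C, 5% CO2; viability read by CellTiter-Glo luminescence.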

A short description of experiment [8]: qHTS assay to identify small molecule antagonists of the retinoid acid receptor (RAR) signaling pathway - cell viability counter screen (AID 1159551). Also: nearly all actives have a fitted effect of over 35% in size. Summed up: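 Measured by luminescent ATP detection, viability reflects C3RL4 cells treated 6 h at 37 C with test chemicals in the presence of 1 uM (final) retinol.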
The nature of experiment [9]: qHTS assay to identify small molecule agonists of the NFkB signaling pathway (AID 1159509; active = well fitted curve in the direction sought with a large enough effect in the signal ratio in the repeat runs, not every such curve was filed as active; the % refers to the signal ratio; also: series mostly up to about 61 µM). The method, boiled down: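 Readout: FRET fluorescence, 405 nm excitation, 460/530 nm emission; beta-lactamase expression disrupts FRET. Cells: ME-180 stably carrying NF-kB-driven bla reporter. Compound exposure 5 hr, 37 C, 5% CO2.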
Experiment [10] can be described thus: qHTS assay to identify small molecule agonists of the endoplasmic reticulum stress response signaling pathway (AID 1159516; active = well fitted activation curve with a large enough effect in the signal ratio in the repeat runs, not every such curve was filed as active; the % refers to the signal ratio). The method, boiled down:
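For this screen, HeLa cells stably carrying beta-lactamase under the ER stress response element received test compounds, positive controls or DMSO for 5 hr at 37 C; B/G FRET substrate was then added and dual-wavelength emission recorded.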

For experiment [11], the target named is Nuclear receptor ROR-gamma (Homo sapiens) (UniProt P51449). Put plainly: qHTS assay to identify small molecule antagonists of the retinoid-related orphan receptor gamma (ROR-gamma) signaling pathway (AID 1159521; also: nearly all actives have a fitted effect of over 50% in size; also: potency is read from the fitted curve at half-maximal effect). The method, boiled down: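 Readout: ONE-Glo luciferase luminescence, 30 min at room temperature. System: Tet-on RORγ CHO, RORE-LUC. Sequence: compound 2 h, doxycycline 1 uM final, 16 h at 37 C.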

Experiment [12] can be described thus: qHTS assay to identify small molecule agonists of the AP-1 signaling pathway - cell viability counter screen (AID 1159525; calls by dose curve; also: nearly all actives have a fitted effect of over 55% in size). The method, boiled down:
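Same-well cytotoxicity counter screen of the Tox21 10K library in ME-180 cells. The readout is ATP-dependent luminescence after 5 h compound treatment. Data are normalised to DMSO and tetra n-octyl ammonium bromide controls.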

The nature of experiment [13]: qHTS assay to identify small molecule antagonists of the retinoic acid receptor (RAR) signaling pathway (AID 1159552; also: nearly all actives have a fitted effect of over 50% in size). The method, boiled down: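 Overnight-plated C3RL4 reporter cells get compound, then retinol to 1 uM final; plates sit 6 hr at 37 C, 5% CO2. A luciferase reagent is added and light output recorded after 30 min at room temperature.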
The nature of experiment [14]: qHTS assay to identify small molecule agonists of the retinoic acid receptor (RAR) signaling pathway (AID 1159553). Also: potency is read from the fitted curve at half-maximal effect. The method, boiled down: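 6 hr compound exposure (DMSO vehicle) of overnight-plated C3RL4 RARE-luc cells at 37 C; luminescence quantified after 30 min RT with luciferase reagent.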
Experiment [15] in a line: qHTS assay to identify small molecule antagonists of the estrogen related receptor (ERR) signaling pathway from Tox21 library - cell viability counter screen (AID 1224834). Also: nearly all actives have a fitted effect of over 30% in size. The method, boiled down: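 Seeded ERR cells were rested 6 h at 37 C/5% CO2 before compounds, positive and negative controls or DMSO were added. Incubation continued for 17.5 h, and viability was then quantified by CellTiter-Fluor fluorescence.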

Experiment [16] in a line: qHTS assay to identify small molecule antagonists of the estrogen related receptor (ERR) signaling pathway (AID 1224819). The method, boiled down:
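Compounds dissolved in DMSO were pin-transferred onto ERR cells that had been plated 6 h earlier, and cells were then incubated 18 h at 37 C; signal was luciferase luminescence via One-Glo.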

Experiment [17] in a line: qHTS assay to identify small molecule agonists of the estrogen related receptor (ERR) signaling pathway (AID 1224820). Summed up:
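Luminescence readout (One-Glo, 30 min RT) from NTP-supplied ERR cell line exposed to compounds for 18 h at 37 C. Cells seeded 2,000 per well and pre-incubated 6 h before pin-tool compound transfer.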

Experiment [18] deals with estrogen-related receptor alpha (ERRalpha) with PGC-1alpha coactivator, human. Put plainly: qHTS assay to identify small molecule antagonists of the estrogen related receptor signaling pathway with the pleiotropic PPARgamma coactivator (PGC) (AID 1224821; calls by dose curve). The method, boiled down: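 PGC/ERR reporter cells; 6 h pre-incubation 37 C/5% CO2; pin-tool compound in DMSO, 18 h 37 C; One-Glo added, 30 min RT; luminescence read. qHTS antagonist mode.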

Experiment [19] is described as follows: qHTS assay to identify small molecule antagonists of the estrogen related receptor signaling pathway with the pleiotropic PPARgamma coactivator (PGC) cell viability counter screen (AID 1224822; also: series mostly up to about 46 µM). Summed up:
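Counter screen for cell viability: PGC/ERR cells, 6 h pre-incubation after plating, 17.5 h compound exposure at 37 C, fluorescence from CellTiter-Fluor after 30 min.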

A short description of experiment [20]: qHTS assay to identify small molecule agonists of the estrogen related receptor signaling pathway with the pleiotropic PPARgamma coactivator (PGC) (AID 1224823). The method, boiled down:
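Luminescence readout (One-Glo, 30 min RT) from PGC/ERR cell line treated 18 h at 37 C with pin-tool-delivered DMSO compound solutions; cells plated 6 h before dosing. Quantitative HTS format.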

Chain of Retinoic acid receptor RXR-alpha (Homo sapiens) (P19793 whole entry, looked up): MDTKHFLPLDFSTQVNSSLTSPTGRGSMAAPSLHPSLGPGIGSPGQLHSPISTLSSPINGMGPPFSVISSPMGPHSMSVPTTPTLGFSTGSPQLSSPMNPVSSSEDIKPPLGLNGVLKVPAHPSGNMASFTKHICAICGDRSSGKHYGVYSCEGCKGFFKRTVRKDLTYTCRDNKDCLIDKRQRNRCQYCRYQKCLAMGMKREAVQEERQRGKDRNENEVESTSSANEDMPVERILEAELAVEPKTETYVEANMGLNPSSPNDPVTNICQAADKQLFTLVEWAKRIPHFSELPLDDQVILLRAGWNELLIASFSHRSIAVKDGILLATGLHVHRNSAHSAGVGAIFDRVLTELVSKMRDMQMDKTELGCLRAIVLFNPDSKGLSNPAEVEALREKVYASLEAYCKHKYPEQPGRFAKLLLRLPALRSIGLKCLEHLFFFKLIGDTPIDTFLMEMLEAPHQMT

In the case of `C=CCCCCCCCCO`, the Potency result in [1], in [4], in experiment [5], in experiment [6] and in [7] was “inactive” in each case. Also, the result in experiment [2], in experiment [3] and in [8] was inactive.

Regarding `COc1ccc2nc(NC(=O)Nc3ccccc3)sc2c1`, the Potency result in experiment [1], in experiment [4] and in [11] was “inactive” throughout. The result in experiment [9], in [10], in experiment [3], in [12] and in experiment [8] was inactive.

For the compound `COc1ccccc1OCC(O)COC(N)=O` (centres undefined), the Potency entry in experiment [1], in experiment [4], in experiment [11], in [6], in experiment [7] and in [13] was “inactive” throughout. Also, in [14], the Potency entry was “inactive”. Moreover, the call in experiment [9], in [10], in experiment [3] and in experiment [8] was inactive.

For `C=CCc1cc(OC)c(O)c(C(=O)NCCO)c1`, the Potency entry in [1], in experiment [4], in [11], in [5], in experiment [6] and in experiment [7] was “inactive” each time. For the same compound, the Potency entry in experiment [13] and in experiment [15] was “inactive” in each case. The compound was classed as inactive in experiment [9], in [3] and in experiment [8].

`CN1CCN(C2=Nc3ccccc3Oc3ccc(Cl)cc32)CC1`: the Potency result in experiment [1], in experiment [4], in [11], in experiment [13] and in [14] was “inactive” in each case. Further, the compound was called inactive in experiment [9], in [3], in experiment [12], in [8], in experiment [16] and in experiment [17]. For the same compound, the outcome in experiment [18], in experiment [19] and in [20] was inactive.

As for `c1ccc(CN(CC2=NCCN2)c2ccccc2)cc1`, the Potency entry in experiment [1], in experiment [4], in experiment [5], in [6], in experiment [7] and in experiment [13] was “inactive” each time. In addition, the Potency result in experiment [14] and in [15] was “inactive” in each case. For the same compound, the compound was called inactive in experiment [9], in [10], in [3], in experiment [12] and in experiment [8].

On to `CCCCCOc1ccc(C2SC(=O)NC2=O)cc1OCC` (centres undefined), for which the outcome in experiment [9], in experiment [10], in experiment [3] and in experiment [8] was inactive. Moreover, the Potency entry in experiment [4], in experiment [11], in experiment [5], in [7], in experiment [13] and in [15] was “inactive” in each case. The Potency in experiment [6] was 5.35 µM (active); in experiment [14], 21.1 µM (active).

With `CCN(CC)C(=O)N(CC)CC`, the Potency entry in experiment [1], in experiment [4], in experiment [5], in experiment [6], in experiment [7] and in experiment [13] was “inactive” in each case. In addition, the Potency result in [14] and in [15] was “inactive” each time. The compound was classed as inactive in experiment [9], in [3], in experiment [12] and in experiment [8].

On to `CCCC1CCC(=O)O1` (centres undefined), for which the Potency result in experiment [1], in [4], in experiment [11], in experiment [5], in experiment [7] and in experiment [15] was “inactive” in each case. The call in experiment [9], in experiment [10], in experiment [3] and in [8] was inactive.

Consider `ClC(Cl)Cl`, for which the Potency entry in experiment [1], in experiment [4], in experiment [7], in [13] and in experiment [15] was “inactive” each time. In addition, the compound was classed as inactive in [9], in [10], in experiment [3] and in experiment [8]. Also, the Potency in [11] was 48.2 µM (active).
